# Laboratory results reported in the supplement of paper PMC8728848.
# The entries come from a sample that favours the strongest signals as a whole.
# B1: R2-fiber (Pseudomonas aeruginosa), Q9S576 (protein)
# chain: HHHHHHKVAKDLVVSLAYQVRTEDGVLVDESPVSAPLDYLHGHGSLISGLETALEGHEVGDKFDVAVGANDAYGQYDENLVQRVPKDVFMGVDELQVGMRFLAETDQGPVPVEITAVEDDHVVVDGNHMLAGQNLKFNVEVVAIREATEEELAHGHVHGAHDHHHDHDHDGCCGGHGHDHGHEHGGEGCCGGKGNGGCGCHENLYFQGVTAGMALAATDIPGLDASKLVSGVLAEQRLPVFARGLATAVSNSSDPNTATVPLMLTNHANGPVAGRYFYIQSMFYPDQNGNASQIATSYNATSEMYVRVSYAANPSIREWLPWQRCDIGGSFTKEADGELPGGVNLDSMVTSGWWSQSFTAQAASGANYPIVRAGLLHVYAASSNFIYQTYQAYDGESFYFRCRHSNTWFPWRRMWHGGDFNPSDYLLKSGFYWNALPGKPATFPPSAHNHDVGQLTSGILPLARGGVGSNTAAGARSTIGAGVPATASLGASGWWRDNDTGLIRQWGQVTCPADADASITFPIPFPTLCLGGYANQTSAFHPGTDASTGFRGATTTTAVIRNGYFAQAVLSWEAFGR
# How the values were obtained:
# Assay in all cases: glycan array binding signal (z-score within array); higher = stronger binding
# Conditions in all cases: glycan notation: IUPAC condensed, linker removed
# [1] = biological target: Fuc(a1-2)Gal(b1-3)GalNAc(a1-3)[Fuc(a1-2)]Gal(b1-4)GlcNAc
# Outline: (§1)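 The binding signal is a Z-score computed within each array and averaged over linkers. Arrays of the same protein sequence at different concentrations or buffers were also averaged together. Data originate from 3228 arrays in the Consortium for Functional Glycomics database, kept only where the protein sequence was available.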
# Fuc(a1-2)Gal(b1-4)GlcNAc = biological target: Fuc(a1-2)Gal(b1-4)GlcNAc
# Outline: as §1
# [2] = biological target: Fuc(a1-2)Gal(b1-4)GlcNAc(b1-3)Gal(b1-4)GlcNAc(b1-2)Man(a1-3)[Fuc(a1-2)Gal(b1-4)GlcNAc(b1-3)Gal(b1-4)GlcNAc(b1-2)Man(a1-6)]Man(b1-4)GlcNAc(b1-4)GlcNAc
# Outline: as §1
# [3] = biological target: Fuc(a1-2)Gal(b1-4)GlcNAc(b1-6)GalNAc
# Outline: as §1
# [4] = biological target: Fuc(a1-2)Gal(b1-4)[Fuc(a1-3)]GlcNAc(b1-3)[Neu5Ac(a2-6)Gal(b1-4)GlcNAc(b1-6)]Gal(b1-4)Glc
# Outline: as §1
# [5] = biological target: Fuc(a1-2)[Gal(a1-3)]Gal(b1-4)GlcNAc(b1-3)[Fuc(a1-2)[Gal(a1-3)]Gal(b1-4)GlcNAc(b1-6)]GalNAc
# Outline: as §1
# [6] = biological target: Fuc(a1-2)[GalNAc(a1-3)]Gal(b1-3)GlcNAc(b1-2)Man(a1-3)[Fuc(a1-2)[GalNAc(a1-3)]Gal(b1-3)GlcNAc(b1-2)Man(a1-6)]Man(b1-4)GlcNAc(b1-4)[Fuc(a1-6)]GlcNAc
# Outline: as §1
# [7] = biological target: Fuc(a1-2)[GalNAc(a1-3)]Gal(b1-4)[Fuc(a1-3)]GlcNAc(b1-3)GalNAc
# Outline: as §1
# [8] = biological target: Fuc(a1-3)[Gal(b1-4)]GlcNAc(b1-6)GalNAc
# Outline: as §1
# Gal(a1-3)Gal = biological target: Gal(a1-3)Gal
# Outline: as §1
# [9] = biological target: Gal(a1-3)Gal(b1-3)GlcNAc(b1-6)GalNAc
# Outline: as §1
# Gal(a1-3)Gal(b1-4)Glc = biological target: Gal(a1-3)Gal(b1-4)Glc
# Outline: as §1
# Gal(b1-3)Gal(b1-4)GlcNAc = biological target: Gal(b1-3)Gal(b1-4)GlcNAc
# Outline: as §1
# Gal(b1-3)GalNAc = biological target: Gal(b1-3)GalNAc
# Outline: as §1
# [10] = biological target: Gal(b1-3)GlcNAc(b1-3)Gal(b1-4)GlcNAc(b1-6)[Gal(b1-3)GlcNAc(b1-3)]Gal(b1-4)Glc
# Outline: as §1
# [11] = biological target: Gal(b1-3)GlcNAc(b1-3)Gal(b1-4)[Fuc(a1-3)]GlcNAc
# Outline: as §1
# [12] = biological target: Gal(b1-3)[Fuc(a1-4)]GlcNAc(b1-2)Man
# Outline: as §1
# [13] = biological target: Gal(b1-3)[Fuc(a1-4)]GlcNAc(b1-3)Gal(b1-4)[Fuc(a1-3)]GlcNAc
# Outline: as §1
# [14] = biological target: Gal(b1-4)GlcNAc(b1-3)Gal(b1-4)GlcNAc(b1-2)[Gal(b1-4)GlcNAc(b1-3)Gal(b1-4)GlcNAc(b1-6)]Man(a1-6)[Gal(b1-4)GlcNAc(b1-3)Gal(b1-4)GlcNAc(b1-2)Man(a1-3)]Man(b1-4)GlcNAc(b1-4)GlcNAc
# Outline: as §1
# [15] = biological target: Gal(b1-4)GlcNAc(b1-3)Gal(b1-4)GlcNAc(b1-3)Gal(b1-4)GlcNAc
# Outline: as §1
# [16] = biological target: Gal(b1-4)GlcNAc(b1-3)GalNAc
# Outline: as §1
# Gal3S(b1-4)Glc = biological target: Gal3S(b1-4)Glc
# Outline: as §1
# [17] = biological target: Gal3S(b1-4)[Fuc(a1-3)]Glc6S
# Outline: as §1
# GalNAc3S(b1-4)GlcNAc = biological target: GalNAc3S(b1-4)GlcNAc
# Outline: as §1
# [18] = biological target: GlcNAc(b1-2)[GlcNAc(b1-6)]Man(a1-6)[GlcNAc(b1-2)Man(a1-3)]Man(b1-4)GlcNAc(b1-4)[Fuc(a1-6)]GlcNAc
# Outline: as §1
# [19] = biological target: GlcNAc(b1-3)Gal(b1-4)GlcNAc
# Outline: as §1
# [20] = biological target: GlcNAc(b1-3)Gal(b1-4)GlcNAc(b1-2)Man(a1-3)[GlcNAc(b1-3)Gal(b1-4)GlcNAc(b1-2)Man(a1-6)]Man(b1-4)GlcNAc(b1-4)GlcNAc
# Outline: as §1
# [21] = biological target: GlcNAc(b1-3)Gal(b1-4)GlcNAc(b1-3)Gal(b1-4)GlcNAc
# Outline: as §1
# [22] = biological target: GlcNAc(b1-3)Gal(b1-4)GlcNAc(b1-6)[Gal(b1-3)]GalNAc
# Outline: as §1
# [23] = biological target: GlcNAc(b1-3)[GlcNAc(b1-6)]GalNAc
# Outline: as §1
# [24] = biological target: GlcNAc(b1-4)GlcNAc(b1-4)GlcNAc(b1-4)GlcNAc(b1-4)GlcNAc(b1-4)GlcNAc
# Outline: as §1
# [25] = biological target: GlcNAc6S(b1-3)Gal(b1-4)GlcNAc
# Outline: as §1
# [26] = biological target: Man(a1-2)Man(a1-3)[Man(a1-2)Man(a1-6)]Man(a1-6)[Man(a1-2)Man(a1-2)Man(a1-3)]Man
# Outline: as §1
# [27] = biological target: Man(a1-3)[Man(a1-6)]Man(b1-4)GlcNAc(b1-4)[Fuc(a1-6)]GlcNAc
# Outline: as §1
# Neu5Ac(a2-3)Gal = biological target: Neu5Ac(a2-3)Gal
# Outline: as §1
# [28] = biological target: Neu5Ac(a2-3)Gal(b1-3)GalNAc
# Outline: as §1
# [29] = biological target: Neu5Ac(a2-3)Gal(b1-4)GlcNAc(b1-2)Man(a1-3)[Neu5Ac(a2-3)Gal(b1-4)GlcNAc(b1-2)Man(a1-6)]Man(b1-4)GlcNAc(b1-4)[Fuc(a1-6)]GlcNAc
# Outline: as §1
# [30] = biological target: Neu5Ac(a2-3)Gal(b1-4)GlcNAc(b1-3)Gal(b1-4)GlcNAc(b1-3)[Neu5Ac(a2-3)Gal(b1-4)GlcNAc(b1-3)Gal(b1-4)GlcNAc(b1-6)]GalNAc
# Outline: as §1
# [31] = biological target: Neu5Ac(a2-3)Gal6S(b1-4)[Fuc(a1-3)]GlcNAc
# Outline: as §1
# [32] = biological target: Neu5Ac(a2-3)[GalNAc(b1-4)]Gal(b1-4)GlcNAc
# Outline: as §1
# [33] = biological target: Neu5Ac(a2-6)Gal(b1-4)GlcNAc
# Outline: as §1
# [34] = biological target: Neu5Ac(a2-6)Gal(b1-4)GlcNAc(b1-6)[Gal(b1-3)GlcNAc(b1-3)]Gal(b1-4)Glc
# Outline: as §1
# [35] = biological target: Neu5Ac(a2-8)Neu5Ac(a2-8)Neu5Ac(a2-8)Neu5Ac(a2-3)[GalNAc(b1-4)]Gal(b1-4)Glc
# Outline: as §1
# [36] = biological target: Neu5Ac9Ac(a2-3)Gal(b1-4)GlcNAc
# Outline: as §1
# [37] = biological target: Neu5Gc(a2-3)Gal(b1-3)GlcNAc
# Outline: as §1
binder,measurement,setting,value
B1,glycan array binding signal (z-score),[1],2.11
same,glycan array binding signal (z-score),Fuc(a1-2)Gal(b1-4)GlcNAc,0.297
same,glycan array binding signal (z-score),[2],-1.36
same,glycan array binding signal (z-score),[3],-0.579
same,glycan array binding signal (z-score),[4],-0.021
same,glycan array binding signal (z-score),[5],2.68
same,glycan array binding signal (z-score),[6],-0.288
same,glycan array binding signal (z-score),[7],3.46
same,glycan array binding signal (z-score),[8],2.09
same,glycan array binding signal (z-score),Gal(a1-3)Gal,0.366
same,glycan array binding signal (z-score),[9],0.045
same,glycan array binding signal (z-score),Gal(a1-3)Gal(b1-4)Glc,-0.505
same,glycan array binding signal (z-score),Gal(b1-3)Gal(b1-4)GlcNAc,-0.114
same,glycan array binding signal (z-score),Gal(b1-3)GalNAc,-0.235
same,glycan array binding signal (z-score),[10],0.141
same,glycan array binding signal (z-score),[11],0.162
same,glycan array binding signal (z-score),[12],-0.063
same,glycan array binding signal (z-score),[13],2.1
same,glycan array binding signal (z-score),[14],2.06
same,glycan array binding signal (z-score),[15],0.018
same,glycan array binding signal (z-score),[16],-1.43
same,glycan array binding signal (z-score),Gal3S(b1-4)Glc,-0.16
same,glycan array binding signal (z-score),[17],0.853
same,glycan array binding signal (z-score),GalNAc3S(b1-4)GlcNAc,-0.587
same,glycan array binding signal (z-score),[18],14.6
same,glycan array binding signal (z-score),[19],-0.499
same,glycan array binding signal (z-score),[20],0.012
same,glycan array binding signal (z-score),[21],0.586
same,glycan array binding signal (z-score),[22],0.122
same,glycan array binding signal (z-score),[23],0.283
same,glycan array binding signal (z-score),[24],-0.525
same,glycan array binding signal (z-score),[25],-0.144
same,glycan array binding signal (z-score),[26],-0.717
same,glycan array binding signal (z-score),[27],-0.775
same,glycan array binding signal (z-score),Neu5Ac(a2-3)Gal,2.35
same,glycan array binding signal (z-score),[28],-0.092
same,glycan array binding signal (z-score),[29],5.23
same,glycan array binding signal (z-score),[30],-0.406
same,glycan array binding signal (z-score),[31],5.49
same,glycan array binding signal (z-score),[32],-0.151
same,glycan array binding signal (z-score),[33],3
same,glycan array binding signal (z-score),[34],0.031
same,glycan array binding signal (z-score),[35],0.115
same,glycan array binding signal (z-score),[36],-1.16
same,glycan array binding signal (z-score),[37],-0.167
